Screening results (PubChem)
CYP2C9 inh – inhibitors of human CYP2C9. P11712. CYP2C9 Supersomes, luciferin-H conversion, luminescence. inhibition, % at 5 µM. 96,000 compounds, 20% hits. AID 777;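 active = blocking of liver enzyme CYP2C9 beyond about 50% at 5 µM, limit read from the data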
PostGolgi ctrl – yeast control strain growth, post-Golgi counter-screen; efflux-deficient yeast background strain, growth absorbance A615, 16 h; inhibition, % at 10 µM; 98,000 compounds, 5% hits; AID 738
CYP2C9 act – activators of human CYP2C9; recombinant CYP2C9, luciferin-H conversion, luminescence; hits give high values; factor 1 = untreated enzyme, 0 = blocked; activation factor at 5 µM; 96,000 compounds, 1.4% hits; AID 1024;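 active = activation factor of 2 or more for CYP2C9 at a 5 µM dose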;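 note: 0 = sulfaphenazole-blocked wells and 1 = vehicle-only wells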
PostGolgi yeast – growth inhibition of a yeast mutant, post-Golgi transport screen; post-Golgi transport phenotypic cell assay; inhibition, % at 10 µM; 98,000 compounds, 0.9% hits; AID 739;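 note: yeast cells grown in 1536-well plates; yeast grown about 18 h at 30C before absorbance read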
CYP2C19 act – activators of human cytochrome P450 2C19. activation factor at 5 µM. recombinant CYP2C19, luciferin-H EGE luminescence; hits give high values; 0 = fully inhibited enzyme, 1 = untreated enzyme. 96,000 tested, under 10 active. AID 1025;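 active = activation factor of at least 2 at 5 µM in the primary screen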;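 note: 0 = wells with 2.5 mM tranylcypromine and 1 = vehicle-only wells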
Target sequence (P33261 whole entry, looked up): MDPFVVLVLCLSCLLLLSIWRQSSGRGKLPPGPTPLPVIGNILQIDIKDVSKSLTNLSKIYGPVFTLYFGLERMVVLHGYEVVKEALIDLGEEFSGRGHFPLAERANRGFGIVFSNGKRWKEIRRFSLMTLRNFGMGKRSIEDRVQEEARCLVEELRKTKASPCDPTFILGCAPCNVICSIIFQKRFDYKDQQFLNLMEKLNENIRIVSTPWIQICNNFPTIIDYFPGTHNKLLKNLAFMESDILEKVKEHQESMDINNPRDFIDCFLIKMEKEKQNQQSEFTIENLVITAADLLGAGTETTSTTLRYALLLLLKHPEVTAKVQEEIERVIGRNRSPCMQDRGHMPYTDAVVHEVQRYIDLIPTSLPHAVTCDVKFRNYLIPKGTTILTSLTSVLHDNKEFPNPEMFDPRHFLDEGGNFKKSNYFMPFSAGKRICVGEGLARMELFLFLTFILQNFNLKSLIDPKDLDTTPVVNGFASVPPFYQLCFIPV
CYP2C19 inh – human CYP2C19 inhibition. P33261. CYP2C19 Supersomes, luciferin-H EGE luminescence, 30 min. inhibition, % at 5 µM. 96,000 compounds, 21% hits. AID 778;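 active = CYP2C19 inhibition above a set limit at 5 µM in the primary screen, cut at about 50% in these data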;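 note: plate controls were negative control wells for no effect and 2.5 mM tranylcypromine positive control for full effect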
Starred values were filed as active, the others as inactive; . = no result given. Shown are actives, neighbours in structure and some others; about 32% of the full set was active somewhere. Cut-off read from the data, not from the text of the source, unless noted: active = inhibition above about 30%; inactive = the rest.

SMILES	CYP2C9 inh	PostGolgi ctrl	CYP2C9 act	PostGolgi yeast	CYP2C19 act	CYP2C19 inh
CCOC(=O)c1cc(NC(=O)c2ccc(Cl)cc2)c(=O)n2c1oc1ccc(Cl)cc12	1	-1	1	-6	1	0
CCCSc1nnc(NC(=O)c2sc3nc(-c4cccs4)ccc3c2N)s1	53*	-8	0.5	-3	0.6	36
CC1(C(=O)N(c2ccccc2)C(C(=O)NC2CCCC2)c2ccccn2)CC(=O)N=C2C=CC=CN21 (stereo not given)	-27	1	1.3	1	1.3	-27
COC(=O)/C=C1\SC(=NC(=O)c2cccc(Cl)c2)NC1=O	14	-1	0.9	24	1.1	-11
Cc1onc(-c2ccccc2)c1C(=O)Nc1ccc(OC(C)C)cc1	.	9	.	2	.	.
O=C1CCCc2ccccc2N1Cc1ccccc1Cl	46	34*	0.5	9	0.1	88*
Cc1cccc2cc(CN(Cc3ccco3)C(=O)Nc3cccc(C#N)c3)c(Cl)nc12	95*	12	0.1	-5	0.4	62*
CCCCCCCC(=O)Nc1ccc(C(=O)N/N=C/c2cccc([N+](=O)[O-])c2)cc1	12	3	0.9	8	1	-5
O=C(c1ccc(CNc2c(NC3CCCCC3)c(=O)c2=O)cc1)N1CCc2ccccc21	19	1	0.8	2	0.9	5
CN(C)c1ccc(-n2cc3c(=O)n(C)c(=O)n(C)c3c2)cc1	76*	21	0.2	1	0.5	46
CC1CCN(C(=O)CCc2nc3cc(S(=O)(=O)N(C)C)ccc3n2C)CC1	11	2	0.9	-2	0.9	10
Cc1nc([N+](=O)[O-])c(N2CCN(Cc3ccccc3)CC2)n1Cc1ccccc1	57*	12	0.4	-5	0.5	54*
Cc1cccc(-c2cc(C(=O)Nc3ccc4c(c3)OCCO4)c3ccccc3n2)c1	60*	9	0.4	0	0.8	23
Cc1ccc(C(=O)CN(C(=O)c2ccc(Cl)c(Cl)c2)N2C(=O)C3C4C=CC(C4)C3C2=O)cc1 (stereo not given)	93*	29	0.1	27	0.2	79*
CC1Cc2ccccc2N1C(=O)c1cnc2sccn2c1=O (stereo not given)	-19	-4	1.2	-4	1.1	-12
CCOC(=O)c1c(C)n(C)c2ccc(OC(=O)c3ccoc3)cc12	-2	32*	1	7	1	0
O=C(CN1CCN(c2cccc(C(F)(F)F)c2)CC1)Nc1cccc(C(F)(F)F)c1	58*	35*	0.4	-2	0.6	42
O=[N+]([O-])c1cc(C(F)(F)F)ccc1NCCNC(=S)Nc1ccc(Cl)cc1	68*	91*	0.3	82*	0.6	35
Cc1ccc(-c2noc(CCC(=O)NC3CCN(Cc4ccccc4)CC3)n2)cc1	72*	14	0.3	4	0.5	55*
O=C(NCc1ccc2c(c1)OCO2)C1CCN(C(=O)Nc2ccc(Cl)cc2)CC1	2	0	1	-7	1.1	-8
OCCN1CCN(C(c2cccs2)c2ccc3cccnc3c2O)CC1 (stereo not given)	0	14	1	-7	1.1	-7
Cc1onc(-c2c(Cl)cccc2Cl)c1C(=O)N1CCc2ccccc21	85*	16	0.2	7	0.1	88*
CC1(C)CC(=O)C=C(Nc2cc(-c3ccccc3)[nH]n2)C1	53*	5	0.5	28	0.9	14
CN(C)c1ccnc(-n2cccc2/C=N/OCc2ccc(F)cc2Cl)c1C#N	96*	34*	0	-8	0	98*
COc1ccccc1OCc1ccc(C(=O)N2N=C(C(F)F)CC2(O)C(F)F)o1 (stereo not given)	73*	9	0.3	-4	0.7	34
SMILES	CYP2C9 inh	PostGolgi ctrl	CYP2C9 act	PostGolgi yeast	CYP2C19 act	CYP2C19 inh
Cc1nc(C)c(C(=O)N/N=C/c2cn(C)c3ccccc23)s1	-24	7	1.2	0	0.5	53*
CCCCC(=O)N1CCCC(c2nc3c(nnn3Cc3cc(C)ccc3C)c(=O)[nH]2)C1 (stereo not given)	87*	1	0.1	0	0.3	67*
CC(C)OC(=O)C1C(=O)CC(C)(O)C(C(=O)OC(C)C)C1c1cccc(O)c1 (stereo not given)	22	7	0.8	0	0.5	50
CCOC(=O)C1=C(C)NC2=C(C(=O)CC(C)(C)C2)C1c1cccc(C)n1 (stereo not given)	16	2	0.8	3	0.5	55*
CCn1c(N)c(C(=O)NCCOC)sc1=S	25	3	0.8	-7	0.7	34
Cc1ccc(NC(=O)N(Cc2ccco2)Cc2cc3cc(C)cc(C)c3nc2Cl)cc1	50*	-2	0.5	-1	0.8	19
CC1(C)CC(=O)c2cnn(-c3nc4ccccc4[nH]3)c2C1	56*	19	0.4	2	0.2	80*
COc1ccc(C(=O)N2CCN=C2SCc2cccnc2)cc1OC	7	-6	0.9	-8	0.2	83*
COC(=O)C1=C(C)NC(=O)NC1c1cn(-c2ccccc2)nc1-c1cccs1 (stereo not given)	17	10	0.8	4	0.8	20
CC(=O)Nc1ccc(NC(=O)COC(=O)Cc2cccs2)cc1	10	-1	0.9	-4	0.9	11
Cc1nc(Sc2ccccc2)c(C#N)cc1-c1ccccc1	70*	5	0.3	9	0.4	58*
Cc1ccccc1CSc1nnc(NC(=O)C2COc3ccccc3O2)s1 (stereo not given)	13	1	0.9	1	0.9	10
Cc1cc(C)c(C#N)c(SCC(=O)N(C)C2CCCCC2)n1	-23	13	1.2	-2	0.7	25
Cc1cc(C)n(CC2CC(=O)N(c3ccc(Cl)c(Cl)c3)C2=O)n1 (stereo not given)	77*	-2	0.2	-7	0	99*
COC1(c2ccccc2)NC(=S)NN=C1c1ccccc1 (stereo not given)	82*	1	0.2	0	0.5	48
Cc1cc(C(F)(F)F)nn1CC(=O)NNC(=S)NCC(C)C	0	-3	1	9	0.7	32
COc1ccccc1-n1c(SCC(=O)NC2CCCCC2)nc2c(c1=O)SCC2	2	5	1	3	0.9	12
NC(=O)c1ccc(Cc2ncc(C(F)(F)F)cc2Cl)s1	4	27	1	-6	0.9	14
O=C(CN1NS(=O)(=O)c2ccccc2C1=O)Nc1ccccc1OC(F)F	34	6	0.7	5	0.9	13
COCCCN1C(=O)C(=O)/C(=C(/O)c2ccc(OC(C)C)c(C)c2)C1c1ccncc1 (stereo not given)	-3	15	1	-4	1.1	-9
CCOC(=O)N1CCN(c2cc(=O)n(-c3cccc(Br)c3)c(=O)[nH]2)CC1	7	12	0.9	-3	0.8	15
O=C(c1ccc(Cl)cc1)N(Cc1cccs1)C1CCS(=O)(=O)C1 (stereo not given)	5	24	1	-3	0.8	17
